Values joined by “and” are separate entries in the source; they are usually repeats but may differ in a detail not shown here. Equal values may be shown once. Active and inactive are the calls of the source.
Legend:
[1] = small molecules captured by biotinylated probe aFSTL3 – biochemical, small-molecule microarray, fluorescence 635/667, stem cell growth factor project, primary screen (AID 1064); conditions: higher = more signal;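 further: measures binding of the biotinylated anti-FSTL3 antibody to printed compounds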
[2] = binders from COS7 lysate, DM2A8 probe, primary screen, torsin A project, cell lysate, small-molecule microarray, fluorescence 635/667 (AID 1065); conditions: higher = more signal, COS7 lysate expressing mutant human TOR1A
[3] = small molecules captured by biotinylated probe aFGF2 – biochemical, small-molecule microarray, fluorescence 635/667, stem cell growth factor project, primary screen (AID 1067); conditions: higher = more signal;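 further: measures binding of biotinylated aFGF2 protein to printed compounds on slides; z-score merges feature fluorescence and signal-to-noise across triplicate slides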
[4] = small molecules captured by biotinylated probe aFGF10 – biochemical, small-molecule microarray, fluorescence 635/667, stem cell growth factor project, primary screen (AID 1071); conditions: higher = more signal;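 further: score merges 667 nm spot intensity and signal to noise from triplicate slides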
[5] = target: Neurogenic locus notch homolog protein 2 (Homo sapiens) (UniProt Q04721); assay: small molecules binding Notch2 protein – biochemical, small-molecule microarray, 635 nm fluorescence, stem cell growth factors, primary screen (AID 1073); conditions: higher = more signal
Sequence of Neurogenic locus notch homolog protein 2 (Homo sapiens) (Q04721 whole entry, looked up, canonical isoform): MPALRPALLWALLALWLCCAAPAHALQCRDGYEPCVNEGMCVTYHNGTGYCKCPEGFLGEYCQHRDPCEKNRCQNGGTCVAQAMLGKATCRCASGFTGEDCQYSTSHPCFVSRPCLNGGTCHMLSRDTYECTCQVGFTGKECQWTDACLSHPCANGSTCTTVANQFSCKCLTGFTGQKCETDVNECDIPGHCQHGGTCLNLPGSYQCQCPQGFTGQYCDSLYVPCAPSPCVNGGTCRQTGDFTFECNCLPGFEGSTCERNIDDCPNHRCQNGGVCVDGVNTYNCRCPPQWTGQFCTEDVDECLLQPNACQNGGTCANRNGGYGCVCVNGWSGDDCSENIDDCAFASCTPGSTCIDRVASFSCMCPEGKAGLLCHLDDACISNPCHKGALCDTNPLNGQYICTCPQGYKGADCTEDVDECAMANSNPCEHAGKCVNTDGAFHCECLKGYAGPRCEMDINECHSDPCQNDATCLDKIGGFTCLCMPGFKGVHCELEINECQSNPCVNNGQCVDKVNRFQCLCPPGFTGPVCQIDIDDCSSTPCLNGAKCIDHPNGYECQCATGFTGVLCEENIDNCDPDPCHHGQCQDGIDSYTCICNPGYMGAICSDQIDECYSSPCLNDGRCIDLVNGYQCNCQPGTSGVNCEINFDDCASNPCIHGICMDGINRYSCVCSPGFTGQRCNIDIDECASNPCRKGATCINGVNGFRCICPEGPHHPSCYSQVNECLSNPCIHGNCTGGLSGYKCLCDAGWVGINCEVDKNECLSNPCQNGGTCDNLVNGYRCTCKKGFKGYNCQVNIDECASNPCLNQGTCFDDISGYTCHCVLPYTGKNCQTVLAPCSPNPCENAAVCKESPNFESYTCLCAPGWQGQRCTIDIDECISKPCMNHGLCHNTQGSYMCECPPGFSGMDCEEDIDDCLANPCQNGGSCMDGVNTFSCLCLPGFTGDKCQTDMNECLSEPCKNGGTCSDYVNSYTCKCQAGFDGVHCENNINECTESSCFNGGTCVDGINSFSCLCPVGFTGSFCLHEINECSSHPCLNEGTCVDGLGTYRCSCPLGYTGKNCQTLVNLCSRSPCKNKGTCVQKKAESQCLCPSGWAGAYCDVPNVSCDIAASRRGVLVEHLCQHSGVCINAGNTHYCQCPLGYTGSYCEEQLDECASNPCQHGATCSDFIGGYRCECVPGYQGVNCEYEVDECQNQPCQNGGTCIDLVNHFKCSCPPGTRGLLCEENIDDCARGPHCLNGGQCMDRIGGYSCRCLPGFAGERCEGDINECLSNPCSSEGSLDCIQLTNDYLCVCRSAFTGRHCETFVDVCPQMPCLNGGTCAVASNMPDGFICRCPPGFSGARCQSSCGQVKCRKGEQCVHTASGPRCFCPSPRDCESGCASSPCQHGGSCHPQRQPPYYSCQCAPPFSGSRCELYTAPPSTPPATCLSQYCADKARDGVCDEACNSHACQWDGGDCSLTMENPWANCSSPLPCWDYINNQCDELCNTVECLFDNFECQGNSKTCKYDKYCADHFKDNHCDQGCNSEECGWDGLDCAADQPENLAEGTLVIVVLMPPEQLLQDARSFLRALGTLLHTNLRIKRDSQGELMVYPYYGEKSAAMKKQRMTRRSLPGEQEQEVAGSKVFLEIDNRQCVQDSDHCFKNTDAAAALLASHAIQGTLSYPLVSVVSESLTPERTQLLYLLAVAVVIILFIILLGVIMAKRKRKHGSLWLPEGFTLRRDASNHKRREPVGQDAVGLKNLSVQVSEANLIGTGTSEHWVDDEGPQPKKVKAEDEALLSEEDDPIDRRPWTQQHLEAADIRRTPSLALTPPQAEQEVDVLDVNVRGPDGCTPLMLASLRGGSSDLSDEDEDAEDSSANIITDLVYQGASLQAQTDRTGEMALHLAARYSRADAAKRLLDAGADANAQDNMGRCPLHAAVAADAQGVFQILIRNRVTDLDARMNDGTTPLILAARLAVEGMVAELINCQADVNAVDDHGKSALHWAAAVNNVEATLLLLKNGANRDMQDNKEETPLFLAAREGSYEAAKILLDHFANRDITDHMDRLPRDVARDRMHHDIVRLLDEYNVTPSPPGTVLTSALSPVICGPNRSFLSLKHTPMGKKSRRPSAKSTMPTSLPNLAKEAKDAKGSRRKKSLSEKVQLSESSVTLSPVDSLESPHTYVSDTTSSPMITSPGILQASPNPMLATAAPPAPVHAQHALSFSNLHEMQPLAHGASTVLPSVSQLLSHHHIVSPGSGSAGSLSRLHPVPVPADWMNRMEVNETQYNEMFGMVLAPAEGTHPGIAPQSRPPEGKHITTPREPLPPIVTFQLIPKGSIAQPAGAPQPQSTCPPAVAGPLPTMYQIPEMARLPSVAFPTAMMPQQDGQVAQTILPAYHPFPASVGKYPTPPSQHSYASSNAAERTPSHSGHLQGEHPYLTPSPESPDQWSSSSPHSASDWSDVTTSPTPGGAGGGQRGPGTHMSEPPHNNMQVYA

[6] = target: Pro-neuregulin-1, membrane-bound isoform (Homo sapiens) (UniProt Q02297); assay: small molecules binding neuregulin-1 protein – biochemical, small-molecule microarray, fluorescence 635/667, psychiatric disease protein project, primary screen (AID 1075); conditions: NRG1 binding, 635 nm fluorescence, higher = more signal;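 further: score combines 667 nm spot fluorescence with signal to noise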
[7] = test system: Neuregulin-1 EGF-like domain; assay: small molecules binding NRG1 EGF domain – biochemical, small-molecule microarray, 635 nm fluorescence, primary screen (AID 1081); conditions: higher = more signal;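 further: binding of the protein to compounds printed on small-molecule microarray slides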
[8] = FRG1 expression reporter modulators in myotubes – cell-based, C2C12 myotubes, firefly/Renilla luciferase, luminescence, FRG1 inhibition for FSHD, primary screen (AID 1084); conditions: FRG1 promoter luciferase, higher = more signal, called active from +8 up or from −8 down
[9] = small molecules captured by biotinylated probe aFST – biochemical, small-molecule microarray, fluorescence 635/667, stem cell growth factor project, primary screen (AID 1086); conditions: higher = more signal;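 further: score merges 667 nm fluorescence with signal-to-noise of each printed compound spot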
[10] = binders of probe aHhip on microarray, primary screen, stem cell growth factor project, biochemical, small-molecule microarray, fluorescence 635/667 (AID 1087); conditions: higher = more signal;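 further: score merges spot fluorescence at 667nm with spot signal to noise ratio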
[11] = test system: PRMT1 (protein arginine N-methyltransferase 1); assay: small molecules binding arginine methyltransferase PRMT1 – biochemical, small-molecule microarray, 635 nm fluorescence, primary screen (AID 1088); conditions: higher = more signal;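 further: binding of Prmt1 protein to compounds spotted on small-molecule microarray slides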
[12] = growth effects on S. cerevisiae YJM789 – YJM789 clinical isolate, OD600, 24 h, basal, primary screen (AID 1089); conditions: higher = more signal, called active from +8 up or from −8 down;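 further: growth of clinical yeast isolate S. cerevisiae YJM 789 seeded 1000 cells per well; test concentration not given here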
[13] = S. pombe growth modifiers, basal conditions – strain 972, OD600, 24 h, no modulator, primary screen (AID 1090);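 further: basal condition with compound alone and no growth modifier present; test concentration not given here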; conditions: S. pombe 972 growth, higher = more signal, called active from +8 up or from −8 down
[14] = budding yeast growth modifiers under rapamycin – strain BY4716, OD600, 96 h, primary screen (AID 1091); further: test concentration not given here; conditions: S. cerevisiae BY4716 + rapamycin, higher = more signal, called active from +8 up or from −8 down
[15] = target: Torsin-1A-interacting protein 2 (Homo sapiens) (UniProt Q8NFQ8); assay: small molecules binding lysate-expressed LULL1 – cell lysate, human LULL1 lysate, 635/667 nm fluorescence, primary screen (AID 1092); conditions: small-molecule microarray, hLULL1 lysate binding, 635 nm fluorescence; higher = more signal;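 further: probe is lysate of COS7 cells overexpressing human LULL1; score merges per-feature 667 nm fluorescence with signal-to-noise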
[16] = optical density change of DRC41 E. coli – strain DRC41, OD650, 24 h, E. coli filamentation project, primary screen (AID 1093);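 further: MC1000 strain lacking acrAB efflux and sulA so SOS filamentation is blocked; test concentration not given here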; conditions: E. coli DRC41 growth, higher = more signal, called active from +8 up or from −8 down
[17] = probe aLefty2 binding to arrayed compounds – biochemical, biotinylated probe, 635/667 nm fluorescence, primary screen (AID 1094); conditions: small-molecule microarray, higher = more signal;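 further: score merges spot fluorescence near 667 nm with spot signal-to-noise ratio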
[18] = test system: Noggin (protein binding on small-molecule microarray); assay: small molecules binding Noggin protein – biochemical, 635/667 nm fluorescence, primary screen (AID 1095); conditions: 635 nm fluorescence, higher = more signal;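 further: score merges 667 nm feature fluorescence with signal to noise over triplicate slides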
[19] = target: Neurogenic locus notch homolog protein 3 (Homo sapiens) (UniProt Q9UM47); assay: small molecules binding NOTCH3 protein – biochemical, 635/667 nm fluorescence, primary screen (AID 1096); conditions: small-molecule microarray, 635 nm fluorescence, higher = more signal
Sequence of Neurogenic locus notch homolog protein 3 (Homo sapiens) (Q9UM47 whole entry, looked up): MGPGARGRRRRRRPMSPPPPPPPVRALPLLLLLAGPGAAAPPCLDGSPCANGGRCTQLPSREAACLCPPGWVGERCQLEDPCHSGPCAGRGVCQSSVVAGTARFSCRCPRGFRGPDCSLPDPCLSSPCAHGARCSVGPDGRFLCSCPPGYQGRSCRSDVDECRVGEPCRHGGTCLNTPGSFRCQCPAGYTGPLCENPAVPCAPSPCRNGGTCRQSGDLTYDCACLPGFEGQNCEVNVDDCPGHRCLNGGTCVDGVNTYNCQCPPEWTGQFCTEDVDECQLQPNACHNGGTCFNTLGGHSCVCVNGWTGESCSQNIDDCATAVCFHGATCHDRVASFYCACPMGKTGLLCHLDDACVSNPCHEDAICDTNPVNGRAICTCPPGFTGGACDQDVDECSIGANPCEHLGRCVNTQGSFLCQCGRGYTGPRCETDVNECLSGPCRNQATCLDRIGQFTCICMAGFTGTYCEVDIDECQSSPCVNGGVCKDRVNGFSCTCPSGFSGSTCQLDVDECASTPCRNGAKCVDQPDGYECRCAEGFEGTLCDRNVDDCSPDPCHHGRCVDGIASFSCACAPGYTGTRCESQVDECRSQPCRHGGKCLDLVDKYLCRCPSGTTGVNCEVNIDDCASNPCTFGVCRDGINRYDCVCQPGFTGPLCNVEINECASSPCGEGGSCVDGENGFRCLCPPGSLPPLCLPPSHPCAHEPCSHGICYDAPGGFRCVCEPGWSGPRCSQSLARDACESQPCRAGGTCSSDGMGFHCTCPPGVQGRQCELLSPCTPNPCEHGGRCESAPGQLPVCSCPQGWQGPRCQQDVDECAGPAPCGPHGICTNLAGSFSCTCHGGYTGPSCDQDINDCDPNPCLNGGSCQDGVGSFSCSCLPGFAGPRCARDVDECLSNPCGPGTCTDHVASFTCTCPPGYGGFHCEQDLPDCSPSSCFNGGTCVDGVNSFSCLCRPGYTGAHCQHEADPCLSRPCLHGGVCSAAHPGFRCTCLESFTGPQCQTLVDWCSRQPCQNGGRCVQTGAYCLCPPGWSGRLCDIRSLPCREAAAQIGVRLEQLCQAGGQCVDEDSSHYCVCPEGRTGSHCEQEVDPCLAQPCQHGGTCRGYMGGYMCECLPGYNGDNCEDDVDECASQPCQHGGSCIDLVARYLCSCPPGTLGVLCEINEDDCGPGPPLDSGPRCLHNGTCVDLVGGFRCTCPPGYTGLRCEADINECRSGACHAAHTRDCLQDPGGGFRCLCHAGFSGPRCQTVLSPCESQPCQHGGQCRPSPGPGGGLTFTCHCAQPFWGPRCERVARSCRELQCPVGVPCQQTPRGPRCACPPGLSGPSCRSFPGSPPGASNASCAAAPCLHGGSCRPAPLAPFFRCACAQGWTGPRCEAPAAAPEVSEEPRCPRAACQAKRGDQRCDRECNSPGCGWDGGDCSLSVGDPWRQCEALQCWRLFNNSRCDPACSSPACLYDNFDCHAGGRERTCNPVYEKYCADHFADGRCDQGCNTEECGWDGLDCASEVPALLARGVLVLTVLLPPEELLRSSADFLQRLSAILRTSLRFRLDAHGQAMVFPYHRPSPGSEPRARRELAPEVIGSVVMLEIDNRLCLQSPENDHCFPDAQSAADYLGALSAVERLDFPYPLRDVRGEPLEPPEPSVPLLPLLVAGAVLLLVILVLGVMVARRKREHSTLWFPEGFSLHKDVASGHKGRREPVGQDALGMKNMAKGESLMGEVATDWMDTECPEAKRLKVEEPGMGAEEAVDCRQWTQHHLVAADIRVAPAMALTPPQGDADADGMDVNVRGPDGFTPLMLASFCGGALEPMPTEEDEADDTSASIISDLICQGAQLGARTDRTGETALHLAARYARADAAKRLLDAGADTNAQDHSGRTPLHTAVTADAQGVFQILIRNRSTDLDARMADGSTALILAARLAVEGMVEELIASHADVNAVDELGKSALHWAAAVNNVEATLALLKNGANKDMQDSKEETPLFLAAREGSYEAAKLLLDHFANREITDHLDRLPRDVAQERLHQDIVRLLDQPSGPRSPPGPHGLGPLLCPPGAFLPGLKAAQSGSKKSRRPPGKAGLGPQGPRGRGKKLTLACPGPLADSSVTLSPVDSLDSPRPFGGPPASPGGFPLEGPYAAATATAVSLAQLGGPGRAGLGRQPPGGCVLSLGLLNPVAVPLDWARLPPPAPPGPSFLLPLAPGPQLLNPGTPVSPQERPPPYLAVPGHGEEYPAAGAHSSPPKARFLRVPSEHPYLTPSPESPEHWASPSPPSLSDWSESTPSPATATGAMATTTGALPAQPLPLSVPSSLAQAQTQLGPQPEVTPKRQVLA

[20] = probe aEGFR binding to arrayed compounds – biochemical, biotinylated probe, 635/667 nm fluorescence, primary screen (AID 1097); conditions: small-molecule microarray, higher = more signal;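 further: probe is a biotinylated anti-EGFR antibody binding compounds printed on slides; score combines fluorescence near 667 nm and signal to noise of each spot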

Structure (SMILES)	composite z-score [1]	composite z-score [2]	composite z-score [3]	composite z-score [4]	composite z-score [5]	composite z-score [6]	composite z-score [7]	z-score [8]	composite z-score [9]	composite z-score [10]	composite z-score [11]	z-score [12]	z-score [13]	z-score [14]	composite z-score [15]	z-score [16]	composite z-score [17]	composite z-score [18]	composite z-score [19]	composite z-score [20]
COC(=O)c1c2oc(c1C(=O)OC)C(=O)N[C@@H](Cc1ccccc1)Cn1cc(nn1)C1(CCCCC1)NC(=O)N[C@H](CO)CC2	0.345 and -0.428	-0.946 and -0.603	-0.0558 and -0.0752	0.866 and 0.262	0.395 and 0.428	1.23 and 0.0012	1.31 and 0.747	-0.818 (inactive) and -1 (inactive)	0.247 and 0.182	-0.0346 and -0.13	1.43 and 0.951	0.168 (inactive) and 0.611 (inactive)	-0.79 (inactive) and -0.186 (inactive)	-0.427 (inactive) and -0.2 (inactive)	2.52 and 0.978	2.09 (inactive) and 1.21 (inactive)	0.558 and 0.72	1.57 and 0.416	0.971 and 0.57	0.0408 and -0.0697
COCn1c2ccccc2c2nnc(C(C)=O)nc21	-0.401 and -0.253	0.416 and -0.0491	-0.108 and -0.112	0.111 and 0.226	-0.0995 and 0.194	-0.325 and -0.146	-0.29 and -0.548	0.51 (inactive) and 0.697 (inactive)	0.252 and -0.0637	-0.0994 and 0.0515	-0.217 and 0.724	-0.405 (inactive) and -0.362 (inactive)	-0.267 (inactive) and -1.08 (inactive)	-0.189 (inactive) and -0.135 (inactive)	-0.0703 and 0.184	-0.35 (inactive) and -0.768 (inactive)	-0.0702 and -0.0137	0.1 and 0.372	-0.007 and 0.307	-0.0398 and -0.123
C=CCN(CCCC)C(=O)C1N(C(C)(C)CO)C(=O)C2C(C(=O)O)C3C=CC21O3 (stereo not given)	0.501 and 0.858	-0.796 and -1.83	-0.249 and -0.252	-1.94 and -1.01	-1.33 and -1.67	1.06 and -1.21	0.111 and -0.645	1.4 (inactive) and 0.963 (inactive)	-1.12 and -0.587	-0.204 and -0.0645	-0.278 and -1.01	-0.412 (inactive) and 0.0394 (inactive)	0.0945 (inactive) and 0.0925 (inactive)	-0.626 (inactive) and -0.302 (inactive)	-0.523 and -0.805	-0.21 (inactive) and -0.367 (inactive)	-0.223 and -0.124	-2.07 and -1.17	-0.732 and -0.74	-0.23 and -0.336
CC(C)[Si]1(C(C)C)OCc2cc(C3CC3)nc(CCc3ccccc3)c21	-0.141 and -0.208	-0.305 and 0.114	-0.0412 and -0.16	-0.124 and 0.172	0.0069 and 0.589	-0.352 and -0.0692	-1.21 and -0.253	-0.218 (inactive) and 0.53 (inactive)	0.0391 and 0.169	-0.0237 and -0.118	-0.834 and 0.139	0.289 (inactive) and 0.35 (inactive)	-1.32 (inactive) and 0.134 (inactive)	0.725 (inactive) and 0.474 (inactive)	-0.597 and 0.259	-0.102 (inactive) and -1.01 (inactive)	-0.22 and -0.0956	-0.27 and 0.258	-0.149 and 0.351	-0.109 and -0.0147
C=CCN(C(=O)C(c1cccs1)N(C(=O)/C=C\C(=O)O)c1c(Cl)cccc1CO)c1ccc(OC)cc1 (stereo not given)	1.98 and 1.01	-0.781 and -0.551	-0.228 and -0.0608	-1.56 and -0.737	-1.87 and -1.28	1.04 and -0.796	0.782 and 0.0793	0.284 (inactive) and 0.649 (inactive)	-1 and -0.362	-0.164 and -0.229	-0.517 and -1.02	-0.521 (inactive) and 0.247 (inactive)	-1.88 (inactive) and -0.83 (inactive)	-1.51 (inactive) and -0.982 (inactive)	3.16 and 0.422	1.67 (inactive) and -0.311 (inactive)	0.018 and 0.522	-3.84 and -2.48	-1.02 and -1.39	-0.238 and -0.121
CON(C)C(=O)c1nnc2c3ccccc3n(S(=O)(=O)c3ccc(C)cc3)c2n1	-0.492 and -0.386	0.216 and 0.226	-0.208 and 0.0937	0.455 and 0.814	0.81 and 0.675	1.08 and 0.789	0.804 and 1.19	161 (active) and 193 (active)	-0.458 and 0.184	0.12 and 0.28	-0.0043 and 1.58	-0.461 (inactive) and 0.111 (inactive)	-0.823 (inactive) and -1.05 (inactive)	0.171 (inactive) and -0.671 (inactive)	1.2 and 1.93	0.155 (inactive) and 0.517 (inactive)	-0.0944 and -0.229	0.423 and 0.772	0.233 and 1.04	-0.0238 and -0.171
Cc1ccc(S(=O)(=O)N[C@@H]2COC(=O)CC=C[C@@H](C)[C@@H]3C=C[C@H](O)[C@@H](COC(=O)CC=C[C@H]2C)O3)cc1	-0.534 and -0.776	1.1 and 0.792	-0.131 and -0.175	0.0127 and 0.11	-0.557 and 0.111	-0.22 and -0.195	0.0077 and 0.324	0.132 (inactive) and 0.646 (inactive)	0.101 and 0.0406	0.0243 and -0.26	0.438 and 0.385	-0.147 (inactive) and -0.184 (inactive)	-0.349 (inactive) and -0.549 (inactive)	-0.564 (inactive) and -0.784 (inactive)	-0.0372 and -0.0592	0.651 (inactive) and -0.667 (inactive)	-0.185 and -0.162	0.902 and 0.305	-0.0571 and 0.584	-0.072 and -0.112
